Data as given in PubChem BioAssay AID1259397 (Fisher Drug Discovery Resource Center, 2018).
Screen size: about 130,000 compounds; about 230 (0.18%) were called active.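 Rule for the calls: active = inhibition of cGAS enzyme activity at or above 60%; inactive = the rest.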 What follows is part of a selection rich in actives, with near analogues and random picks from the rest.

molecular target: Cyclic GMP-AMP synthase (Mus musculus) (UniProt Q8C6L5); experiment: inhibitors of Mus musculus cyclic GMP-AMP synthase, initial high-throughput assay, cell-free, RapidFire MS (AID 1259397); settings: recombinant mouse cGAS, cGAMP by RapidFire MS; at 12.5 µM; stronger effect = higher value;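 note: enzyme stimulated by 45 bp dsDNA with ATP and GTP substrates; cGAMP share of summed cGAMP plus half ATP and half GTP signals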
Sequence (Q8C6L5 whole entry, looked up): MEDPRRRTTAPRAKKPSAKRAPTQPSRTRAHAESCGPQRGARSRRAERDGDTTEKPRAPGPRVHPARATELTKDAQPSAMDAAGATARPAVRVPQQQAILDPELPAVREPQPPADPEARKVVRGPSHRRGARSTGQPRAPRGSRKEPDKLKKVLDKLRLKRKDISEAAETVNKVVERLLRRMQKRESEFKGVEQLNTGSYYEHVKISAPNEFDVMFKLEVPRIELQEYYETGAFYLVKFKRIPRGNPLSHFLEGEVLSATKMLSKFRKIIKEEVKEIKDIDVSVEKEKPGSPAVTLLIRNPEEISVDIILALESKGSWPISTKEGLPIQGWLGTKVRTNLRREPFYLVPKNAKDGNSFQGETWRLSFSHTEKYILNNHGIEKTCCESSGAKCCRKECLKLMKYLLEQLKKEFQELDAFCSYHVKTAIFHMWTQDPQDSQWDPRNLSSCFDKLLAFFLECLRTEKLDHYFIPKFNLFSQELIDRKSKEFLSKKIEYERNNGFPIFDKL

inhibition, inactive:
O=C(NC[C@H]1C[C@H]2C=C[C@H]1C21CC1)C1CCN(Cc2ccco2)CC1 -6.29%
O=S(=O)(NCc1ccccc1)NCc1csc(-c2cnccn2)n1 -34.7%
CC(=O)OC(OC(C)=O)c1coc2c(F)cccc2c1=O 2.77%
Cc1ccsc1C(CNC(=O)c1cnn2ccn(C)c12)N(C)C (stereo unspecified) -20.4%
Cc1cc2nc(N(CCN3CCOCC3)C(=O)C3COc4ccccc4O3)sc2cc1C (stereo unspecified) -7.12%
CN(C)/C=C(\C(=O)c1ccc(Cl)c(Cl)c1)c1nnnn1-c1ccccc1 -2.94%
N#Cc1ccc(NC(c2ccccc2)c2ccccn2)nc1 (stereo unspecified) 9.13%
CCNC(=O)C1(C)CCN(Cc2ccc(C(=O)OCC)o2)C1 (stereo unspecified) -5.82%
CCc1ccc(C(=O)NNC(=S)Nc2sc(CC)cc2C(=O)OC)s1 -2.22%
CN1C(=O)Cc2cc(-c3csc(CCN4CCCCC4)n3)ccc21 -45.7%
COc1ccccc1CNC(=O)CC1C(=O)NCCN1Cc1ccccc1C (stereo unspecified) -7.58%
Cn1nnnc1SCCNC(=O)c1ccc2oc(Cc3ccccc3)nc2c1 3.65%
Cc1cccc[n+]1CC(=O)C12CC3CC(CC(C3)C1)C2 -6.75%
CCC(CC)S(=O)(=O)NC(=O)c1c(C)nn(CC)c1Cl -36.3%
CCc1ccc(Cl)c(CC)c1NC(=O)c1cnccn1 -4.79%
Cc1ncc(-c2c(-c3ccccc3)ncn2Cc2csc(N)n2)[nH]1 -18.8%
COc1ccc(OC)c(C2CCCN2Cn2nc(-c3ccccc3F)n(C)c2=S)c1 (stereo unspecified) -6.22%
COc1ccc(CCn2c(SCCO)nc3c2c(=O)n(C)c(=O)n3C)cc1 -8.65%
CCC1=NOC(C(=O)NCCn2c(C)cc(C)nc2=O)C1 (stereo unspecified) 0.535%
CC(C)(C)n1ncc2c(=O)n(NC(=O)c3ccc(C(F)(F)F)cc3)cnc21 -4.85%
Cc1cnn(CC2CCN(C(=O)c3ccccc3C3CCNC3)CC2)c1 (stereo unspecified) 3.82%
CCC(c1nnc(SC(C)C(N)=O)n1Cc1ccccc1)N(C)C (stereo unspecified) -4.22%
Cn1c(=O)c2c(nc(CN3CCCCC3)n2Cc2cccc3ccccc23)n(C)c1=O -3.06%
O=C(Nc1ccc(F)cc1)Nc1ccc(OC(F)F)cc1 -13.8%
Cc1cc(C)n(CCNC(=O)CN2CCN(c3ccc4c(c3)OCCO4)C2=O)n1 -5.72%
CCC(N)(C(=O)OC)c1ccccc1 (stereo unspecified) -5.42%
